Bioassay records deposited in PubChem BioAssay by National Center for Advancing Translational Sciences (NCATS).
Shown are actives, neighbours in structure and some others; about 7.6% of the full set was active somewhere.
KCNH2 WT inh – inhibitors of human wildtype KCNH2 potassium channel; U2OS, BacMam KCNH2, thallium flux FluxOr; hits give low values; AID 720551; 0.37% of 340,000 active; activity change, % at 1.84 µM; Q12809;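 active means maximum activity change below -70%; inconclusive means maximum activity change between -70% and -50%; inactive means maximum activity change above -50%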; further: on the % scale 0 is the no-effect control and ±100 the full control effect
Target sequence (Q12809 whole entry, looked up): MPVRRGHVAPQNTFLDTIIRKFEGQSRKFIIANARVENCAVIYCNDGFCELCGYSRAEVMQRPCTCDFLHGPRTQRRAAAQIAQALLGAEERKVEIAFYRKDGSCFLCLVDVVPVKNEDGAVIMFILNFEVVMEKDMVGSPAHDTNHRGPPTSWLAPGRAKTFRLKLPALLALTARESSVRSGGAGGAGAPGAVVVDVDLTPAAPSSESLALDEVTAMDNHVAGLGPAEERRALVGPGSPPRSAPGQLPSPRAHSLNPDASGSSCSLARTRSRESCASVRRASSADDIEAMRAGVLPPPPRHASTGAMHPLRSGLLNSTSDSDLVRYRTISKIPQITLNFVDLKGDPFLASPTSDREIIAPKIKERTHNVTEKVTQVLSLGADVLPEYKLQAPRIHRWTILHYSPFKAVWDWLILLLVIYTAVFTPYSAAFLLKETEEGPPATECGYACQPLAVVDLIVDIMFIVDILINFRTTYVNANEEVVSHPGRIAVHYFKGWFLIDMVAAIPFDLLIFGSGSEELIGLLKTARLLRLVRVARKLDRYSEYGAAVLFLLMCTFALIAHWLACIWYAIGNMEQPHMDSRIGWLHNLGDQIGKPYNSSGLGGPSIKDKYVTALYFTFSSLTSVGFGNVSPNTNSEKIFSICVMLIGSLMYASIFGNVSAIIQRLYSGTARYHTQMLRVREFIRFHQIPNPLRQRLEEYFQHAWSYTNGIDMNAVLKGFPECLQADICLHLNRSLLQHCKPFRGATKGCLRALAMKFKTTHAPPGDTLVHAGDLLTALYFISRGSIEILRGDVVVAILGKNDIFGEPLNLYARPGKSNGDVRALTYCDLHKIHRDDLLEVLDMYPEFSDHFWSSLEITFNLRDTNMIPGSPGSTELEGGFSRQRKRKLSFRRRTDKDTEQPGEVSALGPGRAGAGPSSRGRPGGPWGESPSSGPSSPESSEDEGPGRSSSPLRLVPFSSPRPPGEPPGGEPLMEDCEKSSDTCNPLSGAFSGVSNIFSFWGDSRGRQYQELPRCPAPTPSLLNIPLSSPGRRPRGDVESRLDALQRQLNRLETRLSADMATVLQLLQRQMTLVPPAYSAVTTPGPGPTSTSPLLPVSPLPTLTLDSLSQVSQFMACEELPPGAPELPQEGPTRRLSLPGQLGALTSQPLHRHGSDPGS
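U2OS cells transduced with wild-type KCNH2 virus are loaded with FluxOr dye for 45 min, and thallium flux is measured in kinetic reads before and after stimulation buffer. Rate constants are normalized to DMSO controls.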
SW480 rerep – induces DNA re-replication in SW480 colon adenocarcinoma cells | SW480 DNA re-replication, Hoechst DNA content imaging, 48 h | Potency, µM (top dose mostly 46.1 µM), inactives show top-dose re-replication activation, usual class: activators | 1.8% of 340,000 active; further: potency means the concentration at half of the fitted maximal effect; % of control where 0% means no effect; nearly all actives have a fitted effect of over 55% in size
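Per well, 250 cells were exposed to pinned compound for 48 hr. Nuclear DNA was visualised with Hoechst (40 min, 37 C) and total object intensity recorded by fluorescence scanning.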
MCF10A rerep – DNA re-replication induction in MCF 10a cells | MCF 10A DNA re-replication, Hoechst nuclear intensity, 48 h | Potency, µM (doses to about 46.1 µM), for inactives: at the highest dose activity, positive = re-replication, hits mostly activators | 2.9% of 350,000 active | AID 624296; further: potency means the concentration at half of the fitted maximal effect; % of control where 0% means no effect; nearly all actives have a fitted effect of over 50% in size
KCNH2 3.1 inh – blocks the human KCNH2 3.1 channel isoform. 0.95% of 340,000 active. activity change, % (tested at about 1.8 µM). U2OS KCNH2 3.1, thallium flux FluxOr; hits give low values. AID 720553;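 active means maximum activity change below -70%; inconclusive means maximum activity change from -70% to -50%; inactive means maximum activity change above -50%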;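 further: thallium influx rate constant from kinetic fluorescence after stimulation buffer; on the % scale 0 is the no-effect control and ±100 the full control effect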
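Thallium flux read-out: FluxOr dye with Red40 quencher in HBSS/HEPES, 45 min at RT. Rate constants from kinetic reads were normalized to positive and negative DMSO controls. Cells: U2OS virally expressing the 3.1 isoform.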
KB-3-1 tox – KB-3-1 parental cell cytotoxicity | KB-3-1 viability, CellTiter-Glo ATP luminescence, 72 h | Potency, µM (titrated, usually from 46.1 µM), most hits filed as cytotoxic | 1.4% of 400,000 active | AID 1347075; further: potency means the concentration at half of the fitted maximal effect; on the % scale 0 is the no-effect control and ±100 the full control effect; nearly all actives have a fitted effect of over 60% in size
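Cytotoxicity in the drug-sensitive parental line KB-3-1 was scored as loss of CellTiter-Glo luminescence following 72 h incubation with compound. Values come from curve fitting of normalized concentration-response data.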
KB-V1 cytotox – kills drug-selected multidrug resistant KB-V1 cells | KB-V1 MDR cells viability, CellTiter-Glo, 72 h | Potency, µM (top dose mostly 46.1 µM), actives largely listed as cytotoxic | 3.4% of 400,000 active; further: potency means the concentration at half of the fitted maximal effect; on the % scale 0 is the no-effect control and ±100 the full control effect; nearly all actives have a fitted effect of over 60% in size
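qHTS viability screen in drug-selected KB-V1 MDR cells: 72 h compound treatment at 37 degrees C, ATP luminescence end point.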
* hit, by the source's call; i = inactive; ? = inconclusive; / = not tested or not shown; ! = a repeat was not active; [ ] = remark or other dose. Unless noted, the call rests on the fitted dose curve; in most records, active means well fitted curve in the direction sought with a large enough effect; inconclusive means small, poorly fitted or top-dose-only effect, or another doubt; inactive means no such curve, though single readings can be large; an effect the other way counts as inactive or inconclusive.

SMILES	KCNH2 WT inh	SW480 rerep	MCF10A rerep	KCNH2 3.1 inh	KB-3-1 tox	KB-V1 cytotox
Cc1ccccc1Cn1cc(S(=O)(=O)CC(=O)Nc2nccs2)c2ccccc21	1	0%	-25%	7	?	16µM*
Cc1ccc(-c2c[n+](Cc3cccc(Cl)c3)c3n2CCC3)cc1	-4	-5%	9%	-26	8.2µM*	i
CCc1ccc(-c2csc(NC(=O)C3=COCCO3)n2)cc1	2	-2%	22%	-15	?	i
COc1cc(OC)cc(C(=O)NCc2ccc3[nH]c(C)cc3c2)c1	-6	4%	0.65µM*	11	i	i
Cc1ccc2nc(C)c3c(c2c1)N(c1ccc(F)cc1)CC3	9	-8%	18µM*	-33	?	?
C=CCn1c(O)c(N=NC(=S)Nc2cccc(OC)c2)c2ccccc21	-12	-1%	-33%	-3	2.3µM*	?
O=C(Nc1ccc(OC(F)F)cc1)c1cc(S(=O)(=O)N2CCOCC2)ccc1N1CCCC1	21	-2%	-3%	-4	i	9.2µM*
O=C(CSc1nnc2scc(-c3ccccc3)n12)NCc1ccco1	-3	0%	?	-7	i	?
OC(CN1CCN(C(c2ccccc2)c2ccccc2)CC1)c1ccc(Br)cc1 (stereo unspecified)	-103*	-1%	9%	-104*	i	i
CCOC(=O)C1(CCOc2ccccc2)CCN(Cc2cccc(OCCO)c2)CC1	-8	16%	?	?	i	i
CC1CCN(S(=O)(=O)c2ccc3c(c2)oc(=O)n3CC(=O)N2CCCCC2)CC1	/	/	/	/	i	i
CCCNc1c(NS(=O)(=O)c2cccs2)c(=O)oc2ccccc12	6	39%	-6%	-2	i	?
COc1ccc(C2CC(c3ccccc3OC(C)=O)=NN2C(=O)/C=C/c2ccccc2)cc1 (stereo unspecified)	35	1%	9%	-45	i	i
O=C1/C(=C/c2cccnc2)CC/C1=C\c1cccnc1	1	5%	?	-10	?	i
COc1cccc(-c2cc3nc(-c4ccccc4)cc(N4CCN(C(=O)c5ccoc5)CC4)n3n2)c1	2	/	/	3	?	?
O=C(Nc1ccccc1)/C(=C/c1ccc(F)cc1)NC(=O)c1ccco1	2	-6%	6%	-114*	i	i
Cc1ccc(Nc2nnc(SC(C)C(=O)Nc3c(C)n(C)n(-c4ccccc4)c3=O)s2)cc1 (stereo unspecified)	0	1%	-8%	-3	i	i
CCOc1ccc2[nH]c3c(N4CCc5ccccc5C4)ncnc3c2c1	-1	?	9.2µM*	-1	?	12µM*
CCOc1ccccc1CN1CCN(Cc2c[nH]c3ccccc23)CC1CCO (stereo unspecified)	0	-3%	10%	-1	i	i
NC(=O)C1CCN(c2ncc(-c3ccc4c(c3)OCO4)s2)CC1	/	/	/	/	i	i
C[C@@H]1CN([C@@H](C)CO)C(=O)CCCn2nncc2CO[C@H]1CN(C)C(=O)OCc1ccccc1	-14	/	/	1	i	?
Cc1cc(C)cc(NC(=O)CSc2nc3c(c(=O)[nH]2)CN(Cc2ccc(F)cc2)CC3)c1	-20	-4%	3%	3	i	21µM*!
Cc1ccccc1C(=O)N1CCC(C(=O)OCc2nc(N)nc(Nc3ccccc3)n2)CC1	-2	-1%	3%	0	i	i
CCN1C(=O)[C@@H]2[C@@H](c3ccc(-c4cccc(Cl)c4)c(OC)c3)N3CCCC[C@@]3(C(=O)OC)[C@@H]2C1=O	9	5%	-29%	?	?	i
COc1ccccc1C1(O)C(=O)Nc2ccccc21 (stereo unspecified)	25	15%	-3%	-2	i	i
SMILES	KCNH2 WT inh	SW480 rerep	MCF10A rerep	KCNH2 3.1 inh	KB-3-1 tox	KB-V1 cytotox
COc1ccc(C(=O)C(CN2CCCC2)c2ccccc2)cc1 (stereo unspecified)	-1	?	?	10	7.1µM*	7.1µM*
COCCNS(=O)(=O)c1ccc(OCC(=O)OC)c(Cl)c1	-1	-15%	0%	-6	i	i
COc1ccc(OC)c(-c2nnc3n2N=C(c2ccc(OC)c(OC4CCOC4)c2)CS3)c1 (stereo unspecified)	/	?	?	/	0.12µM*	?
Cc1cc(C)nc(Sc2ccc(C=O)cc2[N+](=O)[O-])n1	8	-7%	0%	/	i	i
CC1(C)CC2CC(C)(CN2C(=O)c2cc(-c3ccccc3)on2)C1 (stereo unspecified)	-11	25%	?	-19	i	i
C=C1CC2C3CC[C@@]4(OCOC45COCO5)[C@@]3(C)C(O)CC2[C@@]2(C)CCC(=O)C=C12 (stereo partly specified)	3	?	5.2µM*	3	i	?
CC(C)(C)C1CCc2onc(C(=O)Nc3ccc(F)cc3F)c2C1 (stereo unspecified)	8	0%	-2%	-7	i	23µM*
c1ccc(-n2nnnc2Sc2n[nH]c(-c3ccncc3)n2)cc1	-200*	-5%	330%[0.0737 µM]	-189*	i	i
COc1ccc(S(=O)(=O)c2c(Nc3ccc(C)cc3)sc(C(=O)c3ccc4c(c3)OCO4)c2N)cc1	/	/	/	/	i	i
CCc1cccc(CC)c1NC(=O)Cn1nnc2sc(-c3ccccc3)cc2c1=O	/	/	/	/	i	i
CC(O)(c1cccnc1)c1nc(-c2ccc3ccccc3c2)cs1 (stereo unspecified)	/	/	/	/	?	6.5µM*
COc1ccc(C(=O)N(C)C2CCCCC2)cc1S(=O)(=O)N1CCOCC1	5	-4%	-4%	21	i	i
O=S(=O)(NCC1CCN(c2ccc(S(=O)(=O)N3CCOCC3)cc2)CC1)c1ccccc1	2	1%	14%	-1	?	?
CC(CN1CCN(CCOCCO)CC1)CN1c2ccccc2Sc2ccc(Cl)cc21 (stereo unspecified)	0	/	/	-102*	?	i
COc1ccc(C(C(=O)NC2CCCC2)N(C(=O)c2snc(-c3ccc(F)cc3)c2N)c2ccc(F)cc2)cc1 (stereo unspecified)	-6	16µM*	?	-3	?	?
CC1=CC(C)(C)N2C(=O)C3(SCC(=O)N3c3ccc(F)cc3)c3cc(C)cc1c32 (stereo unspecified)	-5	13%	8%	-3	?	16µM*
CCCCc1ccc(NC(=O)Cn2cnc3c2c(=O)n(C)c(=O)n3C)cc1	/	/	/	/	i	?
Cc1cc(S(=O)(=O)NCC(c2ccccc2)c2ccccc2)ccc1-n1cnnn1	3	-8%	4%	11	i	18µM*
